The record followed here is PubChem BioAssay AID1851 (National Center for Advancing Translational Sciences (NCATS), 2009).

“And” between values parts separate entries of the source, which are not always exact repeats. Identical values can stand only once. About 5,700 (36%) of roughly 16,000 compounds were called active. Inconclusive results (about 24%) are left out. The list shows a part of the results. More than one record can exist for a structure, and the calls need not agree. Unmarked numbers belong to inactive results. Calls follow the shape of the dose curve; as a rule, active = well fitted curve in the direction sought with a large enough effect; inconclusive = small, poorly fitted or top-dose-only effect, or effect the other way; inactive = no such curve, though single readings can be large or run the other way.
% is scaled to controls: 0 for no effect and ±100 for the full control effect.

The target in the test is Cytochrome P450 1A2 (Homo sapiens) (UniProt P05177). Kind of test: Cytochrome panel assay with activity outcomes. To be noted: recombinant CYP, pro-luciferin dealkylation, luminescence, p450-cyp1a2; series mostly up to 57.1 µM; activity, negative = inhibition: at the top concentration.
Cytochrome P450 1A2 (Homo sapiens), sequence (P05177 whole entry, looked up): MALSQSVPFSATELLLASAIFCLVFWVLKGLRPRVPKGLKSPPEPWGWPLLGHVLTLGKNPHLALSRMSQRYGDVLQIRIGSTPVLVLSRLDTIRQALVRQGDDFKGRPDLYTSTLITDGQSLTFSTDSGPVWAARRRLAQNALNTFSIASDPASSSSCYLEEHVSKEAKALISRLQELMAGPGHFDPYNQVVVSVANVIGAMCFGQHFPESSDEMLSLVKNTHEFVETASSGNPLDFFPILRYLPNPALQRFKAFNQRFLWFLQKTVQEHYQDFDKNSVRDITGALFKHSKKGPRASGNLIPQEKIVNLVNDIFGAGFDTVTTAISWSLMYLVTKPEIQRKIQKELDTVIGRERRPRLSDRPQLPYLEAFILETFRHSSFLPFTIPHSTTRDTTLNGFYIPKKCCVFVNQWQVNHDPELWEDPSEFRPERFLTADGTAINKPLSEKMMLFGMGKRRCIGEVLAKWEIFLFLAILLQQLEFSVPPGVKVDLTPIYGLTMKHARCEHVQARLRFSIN
Regarding `CC(=O)Nc1nnc(S(N)(=O)=O)s1`, the activity, negative = inhibition was -2.87% [at 25.6 µM].
Take `CCOC(=O)C1=C(N)n2c(s/c(=C/c3ccccc3)c2=O)=C(C(=O)OCC)C1c1ccccc1` (configuration not stated): the “activity, negative = inhibition” value was -10.3%.
On to `CN(C)c1ccc(-c2cncnc2NCc2ccccc2)cc1`, for which the AC50 is 1 µM (active).
Regarding `CC(C)(C[C@@]1(C)NC(=O)NC1=O)OCc1ccccc1`, the activity, negative = inhibition was -12.1% [at 2.29 µM].
For the compound `COc1ccc(CNc2ncncc2-c2ccccc2OC)c(OC)c1`, the AC50 is 5.01 µM (active).
The same measure, in the same setting: under `CCCCc1[nH]c(=O)c(C#N)c2c1CCCC2` stands 5.01 µM (active).
Turning to `CCOc1ccc(/C(O)=C2\C(=O)C(=O)N(CCOCCO)C2c2ccccc2OC)cc1` (configuration not stated), the “activity, negative = inhibition” value was -4.5%.
Take `C/C(CCC(=O)OC[C@@H]1O[C@H](C#Cc2ccccc2)C=C[C@@H]1Oc1ccc(C)cc1)=N/OC[C@@H](O)COCc1ccco1`: the “activity, negative = inhibition” value was -4.08% [at 11.4 µM].
For `Cc1nc2cnc(Nc3ccccc3)nc2n(CCC#N)c1=O`, the AC50 is 0.631 µM (active).
In the case of `O=C(O)Cc1ccc(NC(=O)C2CCCCC2C(=O)O)cc1` (configuration not stated), the “activity, negative = inhibition” value was -4.46%.
As to `CCCn1c(=O)c2[nH]c(-c3ccc(OCC(=O)NCCN)cc3)nc2n(CCC)c1=O`, the “activity, negative = inhibition” value was 5.09%.
On to `COc1ccc2[nH]cc(CCNc3ncnc4ccc(-c5ccoc5)cc34)c2c1`, for which the AC50 was 0.316 µM (active).
Regarding `CSc1ccc2c(c1)[C@H](N1CCN(C)CC1)Cc1ccccc1S2`, the AC50 was 31.6 µM (active).
On to `Nc1ccccc1Oc1ncc(C(F)(F)F)cc1Cl`, for which the AC50 was 2.82 µM (active).
As to `Cc1nc(N2CCOCC2)nc(N2CCN(c3ccccc3)CC2)c1[N+](=O)[O-]`, the AC50 is 7.08 µM (active).
Consider `Cn1c(=O)c(-c2cc(F)cc(F)c2)nc2cncnc21`, for which the AC50 was 0.631 µM (active).
As for `O=S(=O)(O)c1ccc(-c2nnc(-c3ccccn3)nc2-c2ccc(S(=O)(=O)O)o2)o1`, the activity, negative = inhibition is -8.46% [at 11.4 µM].
Same read-out and setting: with `Cc1ccc(S(=O)(=O)N(C)CC(=O)O/N=C(\N)c2ccccn2)cc1` the figure was -5.85%; with `CCCn1nc2cc(C(=O)NC3CCCc4ccccc43)ccc2c1OCC` (configuration not stated), -25.1%.
Turning to `CC(C)n1c(=O)c2c(O)cc(=O)oc2c2ccccc21`, the AC50 was 5.01 µM (active).
On to `Cc1ccc(-c2ccc(/C=N\NC(=O)c3cc4c(ccc5ccccc54)o3)o2)cc1[N+](=O)[O-]`, for which the AC50 was 22.4 µM (active).
As to `COc1ccc(COC(=O)N/N=C2/C[C@@H](O)[C@@H](O)[C@@H]3[C@@H]4C(=O)N([C@@H](C)c5ccccc5)C(=O)[C@H]4CC[C@H]23)cc1`, the activity, negative = inhibition is -2.7% [at 11.4 µM].
Take `C[C@@H](Cc1ccccc1)Nc1ncnc2c1ncn2[C@@H]1O[C@@H](CO)[C@H](O)[C@@H]1O`: the “activity, negative = inhibition” value was 1.16%.
For `O=C(CSc1nnc(-c2ccc(Cl)cc2Cl)n1C1CCCCC1)NC1CCS(=O)(=O)C1` (configuration not stated), the “activity, negative = inhibition” value was 0.975%.
On to `CC(=O)c1c(C(C)=O)c(C)n(NC(=O)c2ccncc2)c1C`, for which the “activity, negative = inhibition” value is 8.59%.
For `CN1C2C=C(N(CCc3c[nH]c4ccccc34)C(=O)c3ccc(Cl)cc3)CC1CC2` (configuration not stated), the “activity, negative = inhibition” value was 14.6%.
Still for that read-out and setting: under `Cc1ccc(CSc2nc3c(c(SCC(=O)O)n2)CCCC3)cc1` stands -2.42%.
For the compound `N#C[C@H](Cc1ccc(O)cc1)c1ccc(O)cc1`, the AC50 was 12.6 µM (active).
Still for that read-out and setting: under `CSc1nsc(SC)c1NC(=O)OCC1CCCO1` (configuration not stated) stands 20 µM (active).
As to `Cc1cc(C)cc(C(=N)c2ccccc2Cc2cccc3ccccc23)c1`, the activity, negative = inhibition was -5.4% [at 2.29 µM].
Same read-out and setting: under `CS(=O)(=O)c1ccccc1-c1nc(-c2cc(C(F)(F)F)cc(C(F)(F)F)c2)no1` stands -28.2%.
On to `Nc1nonc1-c1noc(CCCN2C(=O)c3ccccc3C2=O)n1`, for which the AC50 was 14.1 µM (active).
The same measure, in the same setting: under `NCCNC(=O)c1ccc(Cl)cc1` stands 12.6 µM (active) and 10 µM (active).
`CCN1C(=O)[C@H]2[C@H]3[C@H](O)[C@H](O)C/C(=N/OCC(C)C)[C@@H]3CC[C@@H]2C1=O`: the “activity, negative = inhibition” value was -10.8% [at 11.4 µM].
Consider `Cc1ccc(C)c(NC(=O)Cn2nnc(C(=O)NCc3cccs3)c2N)c1`, for which the AC50 result was “inactive”.
For `O=C(N/N=C/c1cc([N+](=O)[O-])ccc1N1CCNCC1)c1ccc([N+](=O)[O-])cc1`, the “activity, negative = inhibition” value was -24.1%.
Consider `COCCNc1ncnc2ccc(-c3cccc(OC)c3)cc12`, for which the AC50 is 0.794 µM (active).
`O=C(NCC1CCCO1)c1ccc(CS(=O)(=O)Cc2ccc(F)cc2)o1` (configuration not stated): the “activity, negative = inhibition” value is -11.4%.
With `CC(C)Cn1c(C(C)C)nc([N+](=O)[O-])c1S(=O)(=O)c1ccc(F)cc1`, the “activity, negative = inhibition” value was -26.1%.
For `CC1(C)CC2(CCO1)OC(=O)CC2C(=O)NCCc1ccccc1` (configuration not stated), the “activity, negative = inhibition” value is 12.8%.
For `COC(=O)[C@@H]1CC[C@H](C)[C@@H](c2ccc(C)cc2)N1C(=O)c1ccc(/C=N\OC[C@@H](O)[C@H]2O[C@H]3OC(C)(C)O[C@H]3[C@@H]2O)cc1`, the activity, negative = inhibition is -5.97% [at 11.4 µM].
Still for that read-out and setting: with `O=C(NCCCN1CCN(Cc2ccccc2)CC1)C1CCN(S(=O)(=O)N2CCCC2)CC1` the figure was -6.36%.
Still for that read-out and setting: under `C[C@H]1CC(C)(C)C[C@@](OCCN2CCCCC2)(c2ccccc2)C1` stands 0.209% [at 11.4 µM].
`COc1ccc(C(=O)O/N=C/c2ccc(S(=O)c3ccc(Cl)cc3)nc2)cc1` (configuration not stated): the “activity, negative = inhibition” value was -7.11%.
Consider `COc1ccc(-c2nc3cnc(N4CCN(C)CC4)nc3n(CCC#N)c2=O)cc1`, for which the “activity, negative = inhibition” value was -15.1%.
Consider `COc1c(NC(C)=O)c2ccccc2c2ccccc12`, for which the AC50 is 0.398 µM (active).
Still for that read-out and setting: under `CCN(CCCNC(=O)CC(C(=O)N1CCc2ccccc21)n1ccnc1)c1ccccc1` (configuration not stated) stands 3.16 µM (active).
As to `COc1ccc(-c2csc(NC(=O)Cn3nc(C)cc3C)n2)cc1`, the AC50 is 3.16 µM (active).
On the same count and under the same terms, with `O=C(Cn1nc(C(F)F)cc1C(F)F)N/N=C/c1ccc2c(c1)OCO2` the figure was 0.891 µM (active).
For the compound `CCCCN(C(=O)Nc1ccc(OCC)cc1)C1CCN(C(C)=O)CC1`, the “activity, negative = inhibition” value is -6.11%.
With `N#C/C(=C\c1cccs1)C(=O)NCC1CCCO1` (configuration not stated), the AC50 is 12.6 µM (active).
On the same count and under the same terms, under `N#Cc1c(-n2ccnc2)cccc1-n1ccnc1` stands 2.51 µM (active); under `O=C1c2ccccc2C(=O)N1Cc1cc(-c2ccccc2Cl)no1`, 0.794 µM (active).
Take `CCCC(=O)N1CCN(c2ccc(NC(=O)c3ccc(OCC)c([N+](=O)[O-])c3)cc2)CC1`: the “activity, negative = inhibition” value is -8.1%.
Regarding `C/C(CCC(=O)OC[C@@H]1O[C@H](C#Cc2ccccc2)C=C[C@@H]1Oc1ccc(C)cc1)=N/OC[C@@H](O)[C@H]1O[C@H]2OC(C)(C)O[C@H]2[C@@H]1O`, the “activity, negative = inhibition” value is 2.38% [at 11.4 µM].
Take `O=C(NC(=S)N(CCCCO)C1CCCCC1)c1sc2ccccc2c1Cl`: the AC50 was 1.26 µM (active).
On to `Cc1cccc(NC(=O)CSc2nc3ccccc3c3nc(CCc4c(C)n[nH]c4C)nn23)c1`, for which the “activity, negative = inhibition” value is -12.8%.
As for `COc1ccccc1CNc1ccnc(-c2ccc(N(C)C)cc2)n1`, the AC50 is 0.794 µM (active).
On to `CO/N=C(/C)CCC(=O)OC[C@@H]1O[C@H](C#Cc2ccccc2)C=C[C@@H]1Oc1ccc(C)cc1`, for which the activity, negative = inhibition was -10.1% [at 11.4 µM].
Turning to `CCC(=O)OCN1C(=O)C=CC1=O`, the AC50 was 3.16 µM (active).
Take `COc1cc(NC(=O)c2ccc(COCC(F)(F)F)cc2)cc(OC)c1OC`: the “activity, negative = inhibition” value is -21.6%.
On to `COCCn1c(=O)c(C)nc2cnc(Oc3cccc(Cl)c3)nc21`, for which the AC50 is 12.6 µM (active).
Same read-out and setting: under `CCC(=O)NCc1c(Cl)cccc1-n1cccc1` stands 14.1 µM (active).
Consider `Cc1cccc(CNc2cc(-c3ccccc3CN(C)C)ncn2)c1`, for which the AC50 is 25.1 µM (active).
Turning to `Cn1c(=O)[nH]c(=O)c2c1nc(CN1CCOCC1)n2Cc1ccccc1`, the “activity, negative = inhibition” value is 2.89%.
`CCCSc1nc(SCC(=O)NCc2ccccc2)c2c3c(sc2n1)COC(C)(CC)C3` (configuration not stated): the “activity, negative = inhibition” value was -24.1%.
In the case of `Cc1c(C#N)c(=O)oc2ccc3ccccc3c12`, the AC50 was 0.126 µM (active).
Regarding `CC(C)(C)c1ccc(C(=O)N2CCC(C(=O)NCCC3=CCCCC3)CC2)cc1`, the “activity, negative = inhibition” value was -2.75%.
Same read-out and setting: with `O=C(Oc1ccccc1)N1CCC2(CC1)CN(c1ccccn1)C2` the figure was -19.3%.
For the compound `O=C1c2ccccc2CC[C@H]1CNCCc1ccc(O)cc1`, the AC50 was 20 µM (active).
For the compound `O=C1NCC2=C1C(c1ccc(Br)cc1)Nc1ccccc1N2` (configuration not stated), the AC50 is 17.8 µM (active).
Regarding `O=C(c1cnccn1)N1CCC2(CC1)CCN(c1ccccn1)CC2`, the “activity, negative = inhibition” value was -13.1%.
As to `CS(=O)(=O)Nc1cccc(-c2cc(NCc3ccccc3)ncn2)c1`, the AC50 is 12.6 µM (active).
Turning to `Cc1oc(C(C)(C)C)cc1C(=O)Nc1cccc(/C=C/C(=O)O)c1`, the “activity, negative = inhibition” value is -11.6%.
Take `CCOc1ccc(-n2c(SCC(=O)Nc3ccccc3C)n[nH]c2=O)cc1`: the “activity, negative = inhibition” value is -17.9%.
For `CCCNC(=O)OC[C@@H]1O[C@H](CCO/N=C\C[C@H]2C=C[C@H](OC(C)=O)[C@@H](COC(C)=O)O2)C=C[C@@H]1Oc1ccc(OC)cc1`, the activity, negative = inhibition was -4.67% [at 11.4 µM].
Consider `CN1CCc2c(c3ccccc3n2Cc2ccccc2)C1`, for which the AC50 was 5.01 µM (active).
In the case of `COc1ccc(NC(=O)c2cc(S(=O)(=O)N3CCS(=O)(=O)CC3)ccc2Cl)cc1`, the “activity, negative = inhibition” value was 6.23%.
`Nc1nc(-c2cccs2)cs1`: the AC50 is 7.08 µM (active) and the activity, negative = inhibition is -30.1% [at 2.29 µM].
With `O=[N+]([O-])c1ccc(-c2cnc(SCc3ccccc3Cl)[nH]2)cc1`, the AC50 is 6.31 µM (active).
On the same count and under the same terms, under `COc1ccccc1-c1cncnc1NCc1cccnc1` stands 6.31 µM (active); under `COCCn1c(=O)cnc2cnc(Oc3ccccc3)nc21`, 15.8 µM (active).
Regarding `COc1ccc(C(=O)N2CCC3(CCN(C(=O)Nc4cccc(F)c4)CC3)CC2)cc1`, the “activity, negative = inhibition” value is -16.9%.
Same read-out and setting: under `CCCCOC1(c2ccccc2)OC(=O)c2ccccc21` (configuration not stated) stands -28.7%.
Turning to `O=C(NCCN1CCOCC1)c1nn2c(c1Cl)NC(c1ccccc1)CC2C(F)(F)F` (configuration not stated), the “activity, negative = inhibition” value is 0.473%.
In the case of `O=C(O)CCCSc1ccccc1`, the activity, negative = inhibition was -11.7% [at 11.4 µM].
As to `CN(C)c1ccc(/C=N\NC(=O)c2cnc3ccccc3c2)cc1`, the AC50 is 1.58 µM (active).
`O=c1onc2cnc3ccccc3n12`: the AC50 was 2.51 µM (active).
Take `CCN(CC)CCn1c(=S)[nH]c2cc3c(cc2c1=O)OCO3`: the AC50 is 15.8 µM (active).
In the case of `NS(=O)(=O)c1ccc(NCc2ccccc2OCc2ccccc2F)cc1`, the AC50 (commonly the midpoint of the concentration-response curve, whichever way the signal moves) was 14.1 µM (active).
Still for that read-out and setting: under `c1csc(CNc2ncnc3ccc(-c4ccoc4)cc23)c1` stands 3.16 µM (active); under `Clc1ccccc1-c1nccc(-n2ccnc2)n1`, 0.158 µM (active).
As for `CCc1ccc(C(CC(=O)c2ccc(Cl)cc2)C(=O)O)cc1` (configuration not stated), the “activity, negative = inhibition” value was 7.03%.
Regarding `C/C(=N\N1CCN(C2c3ccccc3-c3ccccc32)CC1)c1cccnc1`, the AC50 was 12.6 µM (active).
On to `O=C(NCC1CCCO1)c1cc(-c2ccc(Cl)cc2Cl)on1` (configuration not stated), for which the AC50 is 2.51 µM (active).
With `C/C(=N/NS(=O)(=O)c1ccc(C)cc1)P(=O)(O)O`, the activity, negative = inhibition is -10% [at 11.4 µM].
